The results in this text go back to PubChem BioAssay (NCATS).

“And” between values parts separate entries of the source, which are not always exact repeats. Identical values can stand only once. Records with an inconclusive call do not appear. The source made the active and inactive calls. Unless noted, the call rests on the fitted dose curve; in most records, active means well fitted curve in the direction sought with a large enough effect; inconclusive means small, poorly fitted or top-dose-only effect, or another doubt; inactive means no such curve, though single readings can be large; an effect the other way counts as inactive or inconclusive.

For assay [1], the target named is Calcium and integrin-binding protein 1 (Homo sapiens) (UniProt Q99828). Description: Primary qHTS for Identification of Calcium Integrin Binding Protein 1 (CIB1) Competitor (AID 1508620).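 Further: GST tagged CIB1 binding a fluorescein labelled alphaIIb integrin peptide tracer; top concentration of the series differs between compounds.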 A digest of the protocol:
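CIB1-GST (1 uM final) and compound incubated 15 min at room temperature before adding FITC-alphaIIb peptide tracer (100 nM final). Competition for binding read by fluorescence polarization (ex 480, em 540) after another 15 min at room temperature.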

Assay [2] is described as follows: Primary qHTS for small molecule stabilizers of the endoplasmic reticulum resident proteome: Secreted ER Calcium Modulated Protein (SERCaMP) assay (AID 1508630). A digest of the protocol:
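The SH-SY5Y reporter protocol was run at 3 concentrations up to 38.3 uM (primary) or 11 concentrations (follow-up): 16 h compound, 100 nM thapsigargin for 4 h, then extracellular luciferase luminescence.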

Assay [3] concerns the target Cytochrome P450 2D6 (Homo sapiens) (UniProt P10635). Description: Cytochrome P450 family 2 subfamily D member 6 (CYP2D6) small molecule antagonists: luciferase biochemical (cell-free) qHTS assay (AID 1645840; active means well fitted curve in the direction sought with a large enough effect in the repeat runs; an effect the other way counts as inactive or inconclusive; further: nearly all actives have a fitted effect of over 55% in size; further: potency means the concentration at half of the fitted maximal effect). A digest of the protocol:
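P450-Glo CYP2D6 system: proluciferin substrate converted by enzyme to luciferin, read by luminescence proportional to activity. Enzyme-substrate mix with compound 10 min at room temperature, then NADPH regeneration 1 h before detection reagent.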

The target in assay [4] is Cytochrome P450 2C9 (Homo sapiens) (UniProt P11712). Put plainly: Cytochrome P450 family 2 subfamily C member 9 (CYP2C9) small molecule antagonists: luciferase biochemical (cell-free) qHTS assay (AID 1645842; active means well fitted curve in the direction sought with a large enough effect in the repeat runs; an effect the other way counts as inactive or inconclusive; further: nearly all actives have a fitted effect of over 55% in size; further: potency means the concentration at half of the fitted maximal effect). A digest of the protocol: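 P450-Glo CYP2C9 system: proluciferin substrate with enzyme in mix containing 0.4% BSA, 10 min at room temperature, then NADPH regeneration solution added and incubated 1 h at 37C. Detection reagent stopped reaction; luminescence read after 20 min as RLU.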

Assay [5] in a line: Primary qHTS for inhibitors of nuclear receptor binding SET domain protein 2 (NSD2) in an isogenic RCH-ACV NSD2 p.E1099K mutant (9B) (AID 1645876). Further: nearly all actives have a fitted effect of over 70% in size. Further: potency means the concentration at half of the fitted maximal effect.
The nature of assay [6]: Primary qHTS for inhibitors of nuclear receptor binding SET domain protein 2 (NSD2) in an RCH-ACV wild type WT cells (2C) (AID 1645877). Further: nearly all actives have a fitted effect of over 70% in size. Further: potency means the concentration at half of the fitted maximal effect.
The nature of assay [7]: NCATS anti-infectives library activity on HEK293 viability as a counter-qHTS vs the C. elegans viability qHTS (AID 1745854).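 Further: HEK293 cells exposed to compounds for 24 hr before the viability read.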 A digest of the protocol: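 Counter-screen for cytotoxicity: HEK293, 24 hr, 37C, compounds up to 41.7 uM final (a dilution series, 1:5). Readout CellTiter-Glo luminescence, 10 min RT. Digitonin control, […] uM final.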
Assay [8] addresses Cytochrome P450 3A4 (Homo sapiens) (UniProt P08684). Put plainly: Cytochrome P450 family 3 subfamily A member 4 (CYP3A4) small molecule antagonists: luciferase qHTS assay (AID 1645841; active means well fitted curve in the direction sought with a large enough effect in the repeat runs; an effect the other way counts as inactive or inconclusive; further: potency means the concentration at half of the fitted maximal effect; nearly all actives have a fitted effect of over 45% in size). In short, it runs like this: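 Luminescent CYP3A4 activity readout: compounds plus enzyme-substrate mix 10 min at room temperature, reaction started with NADPH regenerating system for 1 h, stopped with detection reagent, read after 20 min. Ketoconazole served as control.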

Cytochrome P450 2D6 (Homo sapiens), sequence (P10635 whole entry, looked up): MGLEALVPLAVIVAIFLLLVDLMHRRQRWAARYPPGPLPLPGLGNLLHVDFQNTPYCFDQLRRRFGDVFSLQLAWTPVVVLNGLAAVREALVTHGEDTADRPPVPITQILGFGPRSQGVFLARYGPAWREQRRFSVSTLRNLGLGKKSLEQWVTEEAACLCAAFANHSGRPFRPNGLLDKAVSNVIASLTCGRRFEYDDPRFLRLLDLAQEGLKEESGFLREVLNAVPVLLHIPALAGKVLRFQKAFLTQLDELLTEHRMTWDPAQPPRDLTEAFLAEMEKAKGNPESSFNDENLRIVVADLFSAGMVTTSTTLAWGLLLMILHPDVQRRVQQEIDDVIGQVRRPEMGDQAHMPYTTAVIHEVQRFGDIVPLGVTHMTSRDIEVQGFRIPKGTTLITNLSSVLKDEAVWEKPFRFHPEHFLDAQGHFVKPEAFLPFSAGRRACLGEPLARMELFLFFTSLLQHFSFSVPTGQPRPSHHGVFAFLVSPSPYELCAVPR
Calcium and integrin-binding protein 1 (Homo sapiens), sequence (Q99828 whole entry, looked up): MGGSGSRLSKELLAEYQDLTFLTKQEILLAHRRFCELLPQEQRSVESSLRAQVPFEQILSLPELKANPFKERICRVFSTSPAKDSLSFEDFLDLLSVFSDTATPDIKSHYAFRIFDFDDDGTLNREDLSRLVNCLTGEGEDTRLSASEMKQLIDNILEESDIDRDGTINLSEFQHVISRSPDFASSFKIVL
Cytochrome P450 2C9 (Homo sapiens), sequence (P11712 whole entry, looked up): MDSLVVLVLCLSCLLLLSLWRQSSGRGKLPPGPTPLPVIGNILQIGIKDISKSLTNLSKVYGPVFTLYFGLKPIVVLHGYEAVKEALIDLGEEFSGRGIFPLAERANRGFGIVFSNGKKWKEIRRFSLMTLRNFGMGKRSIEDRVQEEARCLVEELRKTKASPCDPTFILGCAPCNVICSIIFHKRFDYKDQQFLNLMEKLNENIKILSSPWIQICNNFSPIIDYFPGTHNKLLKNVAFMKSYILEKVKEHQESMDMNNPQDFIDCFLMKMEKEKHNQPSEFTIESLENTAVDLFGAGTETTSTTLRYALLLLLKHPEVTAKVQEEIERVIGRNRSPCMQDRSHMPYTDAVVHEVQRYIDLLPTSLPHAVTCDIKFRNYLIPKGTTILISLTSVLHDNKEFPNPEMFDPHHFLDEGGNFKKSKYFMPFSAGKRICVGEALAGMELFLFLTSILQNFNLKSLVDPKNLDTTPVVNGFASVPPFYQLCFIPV
Cytochrome P450 3A4 (Homo sapiens), sequence (P08684 whole entry, looked up): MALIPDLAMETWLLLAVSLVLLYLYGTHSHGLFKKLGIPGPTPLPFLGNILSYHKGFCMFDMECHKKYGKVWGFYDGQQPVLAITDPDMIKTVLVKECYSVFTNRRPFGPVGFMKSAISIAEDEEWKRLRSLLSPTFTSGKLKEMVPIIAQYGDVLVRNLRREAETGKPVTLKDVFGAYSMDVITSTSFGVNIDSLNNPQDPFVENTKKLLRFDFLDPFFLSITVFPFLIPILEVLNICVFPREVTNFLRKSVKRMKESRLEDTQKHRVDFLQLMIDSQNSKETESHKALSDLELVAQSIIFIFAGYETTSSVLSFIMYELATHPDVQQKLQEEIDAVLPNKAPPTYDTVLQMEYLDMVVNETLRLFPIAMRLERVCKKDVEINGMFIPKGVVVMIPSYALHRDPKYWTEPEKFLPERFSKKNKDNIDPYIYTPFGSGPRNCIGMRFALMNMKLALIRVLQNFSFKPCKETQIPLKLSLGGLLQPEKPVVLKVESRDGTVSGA

Consider `COc1cc(C(C)C)c(Oc2cnc(NC(CO)CO)nc2N)cc1I`, for which the Potency result in assay [1], in assay [5] and in assay [6] was “inactive” throughout. Moreover, in assay [2], the outcome was inactive. The Potency in assay [3] is 19 µM (active); in assay [4], 12 µM (active).
For the compound `Cn1cc(CNCC2CCN(c3ncc(C(=O)NO)cn3)CC2)c2ccccc21`, the Potency entry in assay [1], in assay [4] and in assay [7] was “inactive” in each case. The outcome in assay [2] was inactive. In addition, the values for the Potency in assay [3], in assay [5] and in assay [6] were 3.38 µM (active), 0.742 µM (active) and 742 nM (active), respectively.
On to `COc1ccc(C(C)=O)c(O)c1`, for which the Potency entry in assay [1] is “inactive”. Moreover, in assay [2], the result was inactive.
On to `CCc1nc(-c2cccc(C)c2)c(-c2ccnc(NC(=O)c3ccccc3)c2)s1`, for which the Potency entry in assay [1] and in assay [3] was “inactive” in each case. Further, the result in assay [2] was inactive. The Potency is 2.68 µM (active) in assay [4], 20.5 µM (active) in assay [5] and 16300 nM (active) in assay [6].
On to `Oc1cc(-c2nc(-c3ccccc3)[nH]c2-c2ccncc2)ccc1Cl`, for which, in assay [1], the Potency result was “inactive”. Moreover, in assay [2], the result was inactive. Moreover, the Potency in assay [3] is 0.756 µM (active); in assay [4] it was 1.69 µM (active); in assay [5] it was 11.8 µM (active) and 18.3 µM (active); in assay [6] it was 13.2 µM (active) and 16.4 µM (active).
For the compound `C[C@H](O)[C@@H]1C(=O)N2C(C(=O)O)=C(S[C@@H]3CN[C@H](CNS(N)(=O)=O)C3)[C@@H](C)[C@@H]12`, the Potency entry in assay [1], in assay [3], in assay [5] and in assay [6] was “inactive” in each case. The result in assay [2] was inactive.
Consider `O=C(Nc1ccc(Oc2ccnc3[nH]ccc23)c(F)c1)c1cccn(-c2ccc(F)cc2)c1=O`, for which the Potency result in assay [1] and in assay [3] was “inactive” each time. The result in assay [2] was inactive. For the same compound, the Potency in assay [4] was 1.9 µM (active); in assay [5], 16.6 µM (active).
For `CCc1c(O)cc(O)c(C(=O)c2ccc(OCCN3CCOCC3)c(OC)c2)c1CC(=O)N(CCOC)CCOC`, the Potency result in assay [1] and in assay [3] was “inactive” throughout. The result in assay [2] was inactive. Moreover, the Potency in assay [5] is 0.372 µM (active); in assay [6], 148 nM (active).
For `C=CC(=O)Nc1cc(NC(=O)c2ccc(C)c(NC(=O)c3ccno3)c2)cc(C(F)(F)F)c1`, the Potency entry in assay [1] is “inactive”. Further, in assay [2], the outcome was inactive.
Regarding `CS(=O)(=O)N1CCc2c(-c3cnc(N)nc3)nc(N3CCOCC3)nc21`, the Potency result in assay [1] and in assay [3] was “inactive” throughout. Also, the outcome in assay [2] was inactive. The Potency in assay [5] was 920 nM (active) and 468 nM (active); in assay [6] it was 459 nM (active) and 468 nM (active).
In the case of `CCOC(=O)N1CCN([N+]([O-])=NOc2ccc([N+](=O)[O-])cc2C#N)CC1`, the Potency result in assay [1] and in assay [3] was “inactive” throughout. Besides, the result in assay [2] was inactive.
On to `COC1=C2C[C@@H](C)C[C@H](OC)[C@@H](O)[C@@H](C)C=C(C)[C@H](OC(N)=O)[C@@H](OC)C=CC=C(C)C(=O)NC(=CC1=O)C2=O`, for which the Potency result in assay [1] is “inactive”. In addition, the outcome in assay [2] was inactive.
Consider `Cc1ncc(-c2ccnc(Nc3ccc(S(C)(=O)=O)cc3)n2)n1C(C)C`, for which the Potency entry in assay [1] and in assay [3] was “inactive” throughout. For the same compound, the outcome in assay [2] was inactive. The Potency in assay [4] is 3.79 µM (active); in assay [5] it was 1.45 µM (active) and 742 nM (active); in assay [6], 916 nM (active) and 525 nM (active).
Regarding `COc1ccc(Nc2nccc(NCCO)n2)cc1`, the Potency entry in assay [1] was “inactive”. For the same compound, the outcome in assay [2] was inactive.
Take `CC(C)(N)c1ccc(-c2nc3ccccc3nc2-c2ccccc2)cc1`: the Potency result in assay [1] was “inactive”. The outcome in assay [2] was inactive. The Potency was 15.1 µM (active) in assay [3], 13.5 µM (active) in assay [4], 16.3 µM (active) in assay [5] and 20500 nM (active) in assay [6].
Take `FC(F)c1nc2ccccc2n1-c1nc(N2CCOCC2)nc(N2CCOCC2)n1`: the Potency entry in assay [1] and in assay [3] was “inactive” in each case. The result in assay [2] was inactive. Further, the Potency in assay [4] was 1.69 µM (active); in assay [5], 57.8 nM (active) and 41.7 nM (active); in assay [6] it was 72.8 nM (active) and 105 nM (active).
Regarding `OCCNC1CCCc2c1[nH]c1ccc(-c3ccccc3)cc21` (stereo not drawn), in assay [1], the Potency entry is “inactive”. Also, the result in assay [2] was inactive. Moreover, the Potency is 15.1 µM (active) in assay [3], 26.8 µM (active) in assay [4], 11.8 µM (active) in assay [5] and 11800 nM (active) in assay [6].
Consider `C=CC(=O)Nc1ccc2ncnc(Nc3ccc(OCc4cccc(F)c4)c(Cl)c3)c2c1`, for which the Potency result in assay [1] and in assay [3] was “inactive” each time. In addition, the result in assay [2] was inactive. For the same compound, the Potency in assay [4] was 3.38 µM (active); in assay [5], 7.28 µM (active) and 5.9 µM (active); in assay [6], 8.17 µM (active) and 4.68 µM (active).
For the compound `COC[C@H](NC(=O)c1cnc(C)s1)C(=O)N[C@@H](COC)C(=O)N[C@@H](Cc1ccccc1)C(=O)[C@@]1(C)CO1`, the Potency result in assay [1], in assay [3] and in assay [4] was “inactive” in each case. Also, in assay [2], the result was inactive. Further, the Potency in assay [8] was 10.7 µM (active); in assay [5], 0.132 µM (active); in assay [6], 83.3 nM (active).
Regarding `C[C@@H]1[C@H](C)CC[C@]2(C(=O)O)CC[C@]3(C)C(=CC[C@@H]4[C@@]5(C)C[C@@H](O)[C@H](O)[C@@](C)(CO)[C@H]5CC[C@]43C)[C@@H]12`, the Potency result in assay [1] was “inactive”. For the same compound, the result in assay [2] was inactive.
On to `O=C(C[C@@H]1CC=CCCC(=O)O[C@H](c2ccccc2)CNC1=O)NCc1ccc(Cl)cc1`, for which the Potency entry in assay [1] was “inactive”. For the same compound, the result in assay [2] was inactive.
On to `NC(=O)c1cccc(-c2cccc(OC(=O)NC3CCCCC3)c2)c1`, for which the Potency entry in assay [1], in assay [3], in assay [4], in assay [5] and in assay [6] was “inactive” in each case. Also, the result in assay [2] was inactive.
